TrxR1 substrate – rat thioredoxin reductase 1 substrate activity; purified TrxR1 substrate turnover, NADPH consumption readout; Potency, µM (top dose mostly 114 µM), without a hit: top-dose activity change, negative = substrate turnover; 390,000 compounds, 0.01% hits; also: potency is read from the fitted curve at half-maximal effect; % is scaled to controls: 0 for no effect and ±100 for the full control effect; nearly all actives have a fitted effect of over 50% in size
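Rat TrxR1, dispensed at 90 nM, was prereduced with 400 uM NADPH (final) for 5 min at ~22 deg C, then incubated with compound 15 min before 400 uM selenite. A first-read NADPH fluorescence drop versus no-compound background flagged substrates.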
rTrxR1 inhibitor – blocks rat thioredoxin reductase 1; Potency, µM (titrated, usually from 114 µM), for the others: top-dose activity change, negative = inhibition, usual class: inhibitors; 390,000 compounds, 1% hits; recombinant rTrxR1, NADPH fluorescence consumption, selenite substrate; also: potency is read from the fitted curve at half-maximal effect; % is scaled to controls: 0 for no effect and ±100 for the full control effect; nearly all actives have a fitted effect of over 65% in size
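Rat TrxR1 (90 nM in the dispensed reagent) was pre-reduced with 400 uM NADPH for 5 min at room temperature, then incubated with compound for 15 min. After 400 uM selenite was added, NADPH fluorescence (Ex 340/Em 450 nm) was followed for 8 min.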
IDH1 R132H inh – inhibitors of human mutant IDH1 R132H; O75874; IDH1-R132H enzyme, NADPH consumption, diaphorase/resazurin fluorescence; Potency, µM (titrated, usually from 76.6 µM), for the others: top-dose activity change, negative = inhibition, hits mostly inhibitors; 390,000 compounds, 0.093% hits; AID 602179; also: potency is read from the fitted curve at half-maximal effect; % is scaled to controls: 0 for no effect and ±100 for the full control effect; nearly all actives have a fitted effect of over 65% in size
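IDH1-R132H (0.5 ug/mL) preincubated 30 min with compound, then NADPH (0.016 mM) and alpha-KG (2 mM) added; 80 min at RT, pH 7.5. Remaining NADPH coupled via diaphorase/resazurin to fluorescence (540/590 nm); concentration-response curves normalized to no-enzyme control.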
VDR inh – vitamin D3 receptor (human) inhibition. 400,000 compounds, 0.93% hits. VDR-SRC2-3 peptide fluorescence polarization, 2 h. Potency, µM, inactives show max response, negative = inhibition, actives largely listed as inhibitors. AID 504847; also: potency is read from the fitted curve at half-maximal effect; % is scaled to controls: 0 for no effect and ±100 for the full control effect
Target sequence (P11473 whole entry, looked up): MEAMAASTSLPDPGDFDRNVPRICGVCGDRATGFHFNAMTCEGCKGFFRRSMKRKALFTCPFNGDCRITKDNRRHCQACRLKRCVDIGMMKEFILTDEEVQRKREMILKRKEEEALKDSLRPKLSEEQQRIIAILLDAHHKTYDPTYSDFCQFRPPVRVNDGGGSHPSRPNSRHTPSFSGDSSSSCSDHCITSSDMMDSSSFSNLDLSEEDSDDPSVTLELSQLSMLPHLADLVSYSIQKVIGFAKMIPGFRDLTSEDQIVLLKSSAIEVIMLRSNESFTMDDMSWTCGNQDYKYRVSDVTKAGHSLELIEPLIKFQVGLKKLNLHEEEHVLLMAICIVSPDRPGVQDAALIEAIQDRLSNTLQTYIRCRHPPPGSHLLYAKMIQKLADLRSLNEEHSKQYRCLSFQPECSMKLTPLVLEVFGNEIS
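Measured by FP: displacement of SRC2-3 coactivator peptide from VDR by library compounds, following a two-hour ambient incubation.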
Sfp inh – Sfp phosphopantetheinyl transferase inhibition; Potency, µM, inactives show largest response in the series, negative = inhibition, actives largely listed as inhibitors; Biochemical Sfp PPTase activity, qHTS; Q9F4F7; 310,000 compounds, 3.5% hits; AID 1490;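 also: the enzyme is Sfp with the accession as filed and its product quenches rhodamine fluorescence; potency is read from the fitted curve at half-maximal effect; 0% = enzyme reaction without inhibitor and -100% = no enzyme wells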
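Fluorescence-quenching assay: 15 nM Sfp-PPTase preincubated 15 min at room temperature with compound, then 5 uM rhodamine-CoA and 12.5 uM BHQ-2-labelled YbbR peptide added. Fluorescence (ex 525/em 598 nm) read at start and after 30 min; difference gives rate.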
PLK1 PBD inh – blocks phosphopeptide binding to human PLK1 polo-box domain; P53350; Plk1 PBD binding of FITC phosphopeptide, fluorescence polarization; Potency, µM, for inactives: max response, negative = inhibition, hits mostly inhibitors; 360,000 compounds, 2.8% hits; also: potency is read from the fitted curve at half-maximal effect; series mostly up to about 57 µM; % is scaled to controls: 0 for no effect and ±100 for the full control effect; nearly all actives have a fitted effect of over 65% in size
Resorufin autofl – counter-screen for mutant IDH1 inhibitors: fluorescence interference | shares compounds with IDH1 R132H inh | Resorufin detection reagent fluorescence interference, cell-free | inhibition of signal, % at 51.2 µM | 750 tested, under 10 active | AID 623980;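 also: 0% = wells with normal resorufin and full inhibition = wells lacking resorufin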
IDH1 WT – selectivity of mutant IDH1 inhibitors: human wild-type IDH1 | shares compounds with IDH1 R132H inh | WT IDH1 enzyme, NADPH diaphorase/resazurin fluorescence | Potency, µM (titrated, usually from 115 µM), without a hit: top-dose activity change, negative = inhibition, actives largely listed as inhibitors | 750 compounds, 9% hits;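 also: potency is read from the fitted curve at half-maximal effect; 0% = full WT IDH1 enzyme control and full inhibition = no enzyme wells; nearly all actives have a fitted effect of over 55% in size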
IDH1 R132H conf – confirmation of human mutant IDH1 inhibitors; shares compounds with IDH1 R132H inh; IDH1 R132H enzyme, NADPH diaphorase/resazurin fluorescence; Potency, µM (top dose mostly 76.6 µM), for inactives: top-dose activity change, negative = inhibition, actives largely listed as inhibitors; 750 compounds, 83% hits; also: potency is read from the fitted curve at half-maximal effect; nearly all actives have a fitted effect of over 50% in size
* hit, by the source's call; ? = inconclusive; nt = no result given; [ ] = another dose, or the depositor's remark. Most compounds without a hit are left out; they make up all but 5.2% or so of the library. Calls follow the shape of the dose curve; as a rule, active = well fitted curve in the direction sought with a large enough effect; inconclusive = small, poorly fitted or top-dose-only effect, or another doubt; inactive = no such curve, though single readings can be large; an effect the other way counts as inactive or inconclusive.

SMILES	TrxR1 substrate	rTrxR1 inhibitor	IDH1 R132H inh	VDR inh	Sfp inh	PLK1 PBD inh	Resorufin autofl	IDH1 WT	IDH1 R132H conf
COc1ccc(-n2cc(CNCCc3ncc(C)[nH]3)c(-c3ccccc3Cl)n2)cc1	-4%[57.1 µM]	-7%[57.1 µM]	-5%	14%	-5%	-1%	nt	nt	nt
c1ccc(N(c2ccccc2)c2nc(-n3ccnc3)nc(-n3ccnc3)n2)cc1	-9%	-2%	?	-15%	-9%	-9%	2	-3%	25µM*
N#C/C(=C\c1c(Cl)cccc1Cl)c1nc2ccccc2[nH]1	-3%	-12%	0%	-13%	-13%	-10%	nt	nt	nt
O=C(CSc1nnc(Cn2c(=O)sc3ccccc32)n1-c1ccccc1)N1CCCC1	6%	42%	14%	-1%	16%	3%	nt	nt	nt
CCOC(=O)[C@]1(C(NC(=O)OC)c2cccc(C)c2)CCCC1=O (stereo partly drawn)	nt	nt	nt	nt	-4%	nt	nt	nt	nt
COc1ccc(-c2c(C)nc(N)nc2-c2ccc(OCc3ccc(C)cc3)cc2O)cc1OC	-10%	-12%	?	3%	2%	-2%	-5	6%	?
Cc1ccc(C(=O)Nc2ccc(C(=O)N/N=C/c3ccc(C)o3)cc2)cc1	4%[0.0914 µM]	5%[57.1 µM]	-2%	-2%	-13%	-15%	nt	nt	nt
Cc1ccc(O)c(-c2n[nH]c3c2C(c2ccccc2F)N(Cc2ccco2)C3=O)c1 (stereo not drawn)	-4%	17%	?	4%	nt	nt	-10	-21%	25µM*
OCCN(CCO)c1ccc(C(c2ccccc2Cl)c2ccc(N(CCO)CCO)cc2Cl)c(Cl)c1	3%	13%	18µM*	-5%	-10%	7%	5	40µM*	13µM*
COc1cccc(NC(=O)/C(C#N)=C/c2c(C)n(Cc3ccc(Cl)cc3)c3ccccc23)c1	-7%	-6%	-7%	-17%	nt	nt	nt	nt	nt
CCC(C)Sc1ccc([C@@H]2[C@@H]3C(=O)N(C)C(=O)[C@@H]3[C@]3(C(=O)OC)CCCCN23)cc1OC (stereo partly drawn)	-6%	?	35µM*	14%	nt	-8%	-7	1%	16µM*
O=C(NCN1CCc2ccccc2C1)c1ccccc1	6%[57.1 µM]	11%[57.1 µM]	3%	-10%	5%	-8%	nt	nt	nt
O=C(Nc1ccc2nc(-c3ccc(Br)o3)[nH]c2c1)c1ccco1	5%[57.1 µM]	-54%	14%	21%	?	-11%	nt	nt	nt
CCOc1cc(C2c3c(-c4ccccc4O)n[nH]c3C(=O)N2CCc2ccccc2)ccc1O (stereo not drawn)	-10%	-2%	?	10%	nt	nt	-3	9%	?
CC1(C)CC(=O)C2=C(C1)NC1=C(C(=O)c3ccccc31)C2c1cc([N+](=O)[O-])ccc1O (stereo not drawn)	2%	?	?	-15%	-8%	-12%	11	-7%	32µM*
CCCC(=O)C1=C(c2ccc(C)cc2)N(C(=O)CCC)n2cnnc2S1	0%[57.1 µM]	-7%[57.1 µM]	40µM*	-2%	nt	nt	-3	272%	40µM*
CC(C)=CCC/C(C)=C/CC/C(C)=C/CC/C(C)=C/C(=O)O	nt	nt	nt	?	4%	nt	nt	nt	nt
C/C(=N\NC(=S)Nc1c(C)cccc1C)c1ccc(OC(F)F)cc1	0%[57.1 µM]	10%[57.1 µM]	2%	?	-25%	-6%	nt	nt	nt
O=[N+]([O-])c1ccc(Oc2ccc(S(=O)(=O)Nc3ccccc3)cc2)cc1	13%[57.1 µM]	8%[57.1 µM]	-8%	-8%	6%	-2%	nt	nt	nt
